Of roughly 8,800 targets only a part is listed; those with a hit were picked by preference. About 0.5% of all pairs of compound and target were hits.
The targets below were run with CCN(CCCOc1ccc2c(Nc3cc(CC(=O)Nc4cccc(F)c4)[nH]n3)ncnc2c1)CCOP(=O)(O)O [barasertib] (assay: log2 fold change, soluble protein after heating vs DMSO (PISA); higher = thermal stabilisation; K562 lysate, 10 uM; active = over 0.2 and 3.5 SD of the protein, either way, in both replicates (recomputed)).
How it was run: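 K562 pellets were dounce-homogenised in PBS pH 7.4 containing 1 mM MgCl2, and the crude extract, at 1 mg/mL protein, was exposed to 10 μM compound for 30 min. Aliquots were heated for 3 min across 48°C-58°C, pooled, brought to 0.5% NP-40 at 4°C and spun at 21,000xg for 90 min, with the supernatant taken as soluble protein. TMTpro 16plex LC-MS/MS with equalised channel sums quantified that protein. Values are log-two fold changes in thermal stability relative to solvent controls, taken from duplicates.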

UniProt Q9H2H8, sequence (Q9H2H8 whole entry, looked up): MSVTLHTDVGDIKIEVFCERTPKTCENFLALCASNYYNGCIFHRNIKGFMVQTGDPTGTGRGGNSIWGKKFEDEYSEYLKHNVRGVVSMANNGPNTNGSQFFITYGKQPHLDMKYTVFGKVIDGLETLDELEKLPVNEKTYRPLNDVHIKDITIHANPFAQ
UniProt O94906, sequence (O94906 whole entry, looked up): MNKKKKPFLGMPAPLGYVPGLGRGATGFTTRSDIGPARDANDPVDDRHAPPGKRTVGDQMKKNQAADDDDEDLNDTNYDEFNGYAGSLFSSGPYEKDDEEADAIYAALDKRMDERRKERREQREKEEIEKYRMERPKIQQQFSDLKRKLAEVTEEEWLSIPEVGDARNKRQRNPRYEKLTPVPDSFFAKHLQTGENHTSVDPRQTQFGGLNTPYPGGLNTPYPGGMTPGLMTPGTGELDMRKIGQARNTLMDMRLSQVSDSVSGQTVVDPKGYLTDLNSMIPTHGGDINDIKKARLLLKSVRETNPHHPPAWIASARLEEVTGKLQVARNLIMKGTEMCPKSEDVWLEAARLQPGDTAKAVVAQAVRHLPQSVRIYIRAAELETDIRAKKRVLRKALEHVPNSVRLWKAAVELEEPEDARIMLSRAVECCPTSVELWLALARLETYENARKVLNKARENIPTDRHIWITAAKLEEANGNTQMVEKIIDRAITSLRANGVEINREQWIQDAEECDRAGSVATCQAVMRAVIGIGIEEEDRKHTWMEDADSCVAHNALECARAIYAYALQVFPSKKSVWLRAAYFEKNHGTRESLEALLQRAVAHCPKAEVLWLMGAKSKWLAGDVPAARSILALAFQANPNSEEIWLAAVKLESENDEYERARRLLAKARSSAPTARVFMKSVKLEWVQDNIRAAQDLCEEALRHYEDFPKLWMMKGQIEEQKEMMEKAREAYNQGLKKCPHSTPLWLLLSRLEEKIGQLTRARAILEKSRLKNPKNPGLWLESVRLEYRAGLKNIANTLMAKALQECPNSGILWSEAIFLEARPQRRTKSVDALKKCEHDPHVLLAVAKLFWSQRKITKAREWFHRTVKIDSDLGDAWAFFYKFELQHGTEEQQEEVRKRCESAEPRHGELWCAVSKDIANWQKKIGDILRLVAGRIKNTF
UniProt Q14671, sequence (Q14671 whole entry, looked up): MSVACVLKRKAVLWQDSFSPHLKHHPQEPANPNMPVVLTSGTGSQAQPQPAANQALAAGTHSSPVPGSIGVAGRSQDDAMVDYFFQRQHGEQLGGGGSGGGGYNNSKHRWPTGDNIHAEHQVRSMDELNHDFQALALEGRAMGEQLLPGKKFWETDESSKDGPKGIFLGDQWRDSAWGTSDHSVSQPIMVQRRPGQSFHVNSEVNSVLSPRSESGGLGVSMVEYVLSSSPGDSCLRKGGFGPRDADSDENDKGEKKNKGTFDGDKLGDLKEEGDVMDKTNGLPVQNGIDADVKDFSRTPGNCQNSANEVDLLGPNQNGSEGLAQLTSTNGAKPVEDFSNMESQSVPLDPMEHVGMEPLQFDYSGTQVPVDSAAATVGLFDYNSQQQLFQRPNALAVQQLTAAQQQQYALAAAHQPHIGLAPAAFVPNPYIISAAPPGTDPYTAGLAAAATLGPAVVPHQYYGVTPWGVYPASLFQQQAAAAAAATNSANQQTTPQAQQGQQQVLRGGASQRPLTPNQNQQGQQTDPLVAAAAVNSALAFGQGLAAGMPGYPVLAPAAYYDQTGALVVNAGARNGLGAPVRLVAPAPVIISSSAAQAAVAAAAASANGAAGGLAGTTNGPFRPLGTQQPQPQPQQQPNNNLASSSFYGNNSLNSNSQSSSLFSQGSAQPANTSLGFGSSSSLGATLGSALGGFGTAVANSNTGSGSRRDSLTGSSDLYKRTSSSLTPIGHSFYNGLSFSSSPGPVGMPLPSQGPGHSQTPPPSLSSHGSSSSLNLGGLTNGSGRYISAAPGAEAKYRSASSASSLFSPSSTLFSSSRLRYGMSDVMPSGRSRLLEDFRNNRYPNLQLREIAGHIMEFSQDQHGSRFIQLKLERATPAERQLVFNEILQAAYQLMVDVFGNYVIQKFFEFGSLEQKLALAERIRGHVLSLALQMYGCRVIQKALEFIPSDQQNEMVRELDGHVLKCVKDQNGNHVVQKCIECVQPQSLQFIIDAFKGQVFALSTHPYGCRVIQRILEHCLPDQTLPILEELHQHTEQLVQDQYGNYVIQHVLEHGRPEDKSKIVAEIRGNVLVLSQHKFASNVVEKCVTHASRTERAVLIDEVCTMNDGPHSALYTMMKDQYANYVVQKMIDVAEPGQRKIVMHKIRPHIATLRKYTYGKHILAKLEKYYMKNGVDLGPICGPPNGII
UniProt O00264, sequence (O00264 whole entry, looked up): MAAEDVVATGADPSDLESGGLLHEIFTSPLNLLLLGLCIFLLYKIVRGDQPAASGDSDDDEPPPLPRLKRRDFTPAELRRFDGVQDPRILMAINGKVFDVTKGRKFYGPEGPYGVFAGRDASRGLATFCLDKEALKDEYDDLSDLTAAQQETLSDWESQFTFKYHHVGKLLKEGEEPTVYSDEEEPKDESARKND
UniProt Q9ULR3, sequence (Q9ULR3 whole entry, looked up): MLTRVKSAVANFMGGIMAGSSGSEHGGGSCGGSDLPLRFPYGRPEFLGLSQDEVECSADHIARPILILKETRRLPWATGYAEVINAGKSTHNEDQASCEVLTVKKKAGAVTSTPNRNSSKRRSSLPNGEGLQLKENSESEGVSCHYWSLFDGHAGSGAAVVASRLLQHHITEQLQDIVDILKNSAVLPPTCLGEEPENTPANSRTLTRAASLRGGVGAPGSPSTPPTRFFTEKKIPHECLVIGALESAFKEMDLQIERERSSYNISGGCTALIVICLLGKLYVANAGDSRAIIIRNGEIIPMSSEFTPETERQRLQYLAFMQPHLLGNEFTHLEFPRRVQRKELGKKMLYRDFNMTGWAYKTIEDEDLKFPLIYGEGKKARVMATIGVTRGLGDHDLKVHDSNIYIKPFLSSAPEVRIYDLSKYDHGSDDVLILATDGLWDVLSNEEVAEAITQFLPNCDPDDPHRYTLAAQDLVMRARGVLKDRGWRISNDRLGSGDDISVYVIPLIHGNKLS
UniProt Q9Y244, sequence (Q9Y244 whole entry, looked up): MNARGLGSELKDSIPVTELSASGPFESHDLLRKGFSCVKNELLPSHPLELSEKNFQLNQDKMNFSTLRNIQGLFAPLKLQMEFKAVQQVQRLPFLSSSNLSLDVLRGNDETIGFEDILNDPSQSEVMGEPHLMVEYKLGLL
UniProt P14314, sequence (P14314 whole entry, looked up): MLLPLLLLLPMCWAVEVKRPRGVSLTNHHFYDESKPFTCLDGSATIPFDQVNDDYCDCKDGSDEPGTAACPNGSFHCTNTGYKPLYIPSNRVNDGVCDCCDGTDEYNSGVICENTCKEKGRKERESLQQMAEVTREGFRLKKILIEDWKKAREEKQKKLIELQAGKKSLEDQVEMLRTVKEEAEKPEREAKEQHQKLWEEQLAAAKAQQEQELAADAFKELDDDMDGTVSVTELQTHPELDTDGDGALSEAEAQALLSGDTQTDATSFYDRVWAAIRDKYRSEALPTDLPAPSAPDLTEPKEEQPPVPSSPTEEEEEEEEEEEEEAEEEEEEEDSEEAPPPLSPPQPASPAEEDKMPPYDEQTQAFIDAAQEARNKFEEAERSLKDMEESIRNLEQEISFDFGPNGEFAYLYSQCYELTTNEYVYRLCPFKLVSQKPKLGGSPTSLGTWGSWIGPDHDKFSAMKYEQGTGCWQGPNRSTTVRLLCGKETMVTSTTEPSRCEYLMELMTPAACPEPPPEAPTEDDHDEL
UniProt O15067, sequence (O15067 whole entry, looked up): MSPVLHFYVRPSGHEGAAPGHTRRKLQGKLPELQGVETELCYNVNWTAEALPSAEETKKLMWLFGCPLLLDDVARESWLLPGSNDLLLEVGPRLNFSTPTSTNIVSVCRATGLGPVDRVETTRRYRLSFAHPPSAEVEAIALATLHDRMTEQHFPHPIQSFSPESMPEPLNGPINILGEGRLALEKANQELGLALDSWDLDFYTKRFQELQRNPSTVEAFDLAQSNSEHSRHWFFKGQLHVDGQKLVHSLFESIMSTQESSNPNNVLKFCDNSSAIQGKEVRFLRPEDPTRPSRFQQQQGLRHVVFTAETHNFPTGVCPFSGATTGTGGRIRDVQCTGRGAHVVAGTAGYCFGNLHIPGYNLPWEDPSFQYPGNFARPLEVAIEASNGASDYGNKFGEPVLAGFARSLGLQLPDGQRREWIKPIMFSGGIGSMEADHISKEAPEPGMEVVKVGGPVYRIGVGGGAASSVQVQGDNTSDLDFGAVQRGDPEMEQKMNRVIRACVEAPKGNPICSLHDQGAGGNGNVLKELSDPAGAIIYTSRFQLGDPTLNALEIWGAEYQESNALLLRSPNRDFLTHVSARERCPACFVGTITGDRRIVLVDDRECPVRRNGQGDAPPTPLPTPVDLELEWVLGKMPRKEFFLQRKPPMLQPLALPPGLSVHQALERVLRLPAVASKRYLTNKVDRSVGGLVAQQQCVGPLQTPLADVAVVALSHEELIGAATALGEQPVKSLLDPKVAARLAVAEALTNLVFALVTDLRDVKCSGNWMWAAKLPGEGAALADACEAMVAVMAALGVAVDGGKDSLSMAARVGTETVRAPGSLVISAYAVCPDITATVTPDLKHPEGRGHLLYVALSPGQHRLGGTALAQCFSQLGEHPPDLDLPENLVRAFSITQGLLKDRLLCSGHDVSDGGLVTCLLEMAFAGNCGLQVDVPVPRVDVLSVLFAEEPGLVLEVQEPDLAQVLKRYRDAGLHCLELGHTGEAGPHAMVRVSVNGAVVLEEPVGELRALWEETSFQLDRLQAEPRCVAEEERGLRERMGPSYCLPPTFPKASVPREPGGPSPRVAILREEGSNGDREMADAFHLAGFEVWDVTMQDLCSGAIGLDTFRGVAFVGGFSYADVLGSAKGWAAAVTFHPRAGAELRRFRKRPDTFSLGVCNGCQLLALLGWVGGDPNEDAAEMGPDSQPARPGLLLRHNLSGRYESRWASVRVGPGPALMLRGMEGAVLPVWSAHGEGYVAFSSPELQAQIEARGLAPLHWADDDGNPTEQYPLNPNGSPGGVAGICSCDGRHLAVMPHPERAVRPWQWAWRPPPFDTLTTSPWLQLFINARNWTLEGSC

log2 fold change, inactive:
PCIF1 (UniProt Q9H4Z3) 0.088
PEF1 (UniProt Q9UBV8) 0.189
PMPCA (UniProt Q10713) -0.014
PPP4R2 (UniProt Q9NY27) -0.041
PLXNB2 (UniProt O15031) 0.008
PIK3R1 (UniProt P27986) -0.005
PTGR2 (UniProt Q8N8N7) -0.022
PFKFB4 (UniProt Q16877) 0.087
PFAS (UniProt O15067) 0.015
PRKAR2B (UniProt P31323) 0.053
PGRMC1 (UniProt O00264) 0.019
PPP3CA isoform 2 (UniProt Q08209) 0.025
PUM1 isoform 3 (UniProt Q14671) 0.068
PPP1R14C (UniProt Q8TAE6) 0.002
PRKCB isoform 2 (UniProt P05771) -0.017
PIP4K2A (UniProt P48426) -0.051
POLR2B (UniProt P30876) 0.039
PPP2R3C (UniProt Q969Q6) 0.094
PFKFB3 isoform 4 (UniProt Q16875) 0.003
PCF11 (UniProt O94913) 0.015
PRPF38A (UniProt Q8NAV1) -0.037
POMP (UniProt Q9Y244) -0.034
PRKD2 isoform 3 (UniProt Q9BZL6) 0.034
PPIE (UniProt Q9UNP9) -0.042
POLR2F (UniProt P61218) 0.034
PWP1 (UniProt Q13610) 0.012
PLEKHA5 isoform 6 (UniProt Q9HAU0) 0.043
PHKB isoform 3 (UniProt Q93100) 0.04
PRKCSH (UniProt P14314) -0.009
PIK3R2 (UniProt O00459) -0.002
PITRM1 isoform 2 (UniProt Q5JRX3) -0.01
PIKFYVE (UniProt Q9Y2I7) 0.26
PPIL3 (UniProt Q9H2H8) 0.099
PTPN1 (UniProt P18031) 0.042
PPME1 isoform 4 (UniProt Q9Y570) -0.045
PPM1H (UniProt Q9ULR3) 0
PRPF6 (UniProt O94906) 0.039
PRRC2A (UniProt P48634) -0.013
PHKA1 (UniProt P46020) 0.089

— the supplement of paper PMC10849652
